Results: PubChem BioAssay (NCI)
This is part of a sample that, as a whole, favours compounds with a hit. Of some 79,000 tested, about 15% had one in any assay. Active and inactive are the calls of the source. Cut-off read from the data, not from the text of the source: active = growth inhibition above about 70%; inactive = the rest.

Legend:
[1] = NCI Yeast Anticancer Drug Screen. Data for the rad52 strain (AID 147);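 note: 0% = growth of vehicle-treated control cultures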; conditions: S. cerevisiae rad52 mutant growth inhibition, hits give high values
Method in brief: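 Yeast strain carrying a DNA damage repair alteration was exposed to test compounds. Growth inhibition was measured relative to vehicle-treated controls.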

[2] = NCI Yeast Anticancer Drug Screen. Data for the rad50EPP+ strain (AID 151);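 note: 0% = growth of vehicle-treated control cultures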; conditions: S. cerevisiae rad50 mutant strain, hits give high values
Method in brief: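 Yeast strain carrying rad50 alteration (rad50EPP+) exposed to compounds; growth inhibition measured relative to vehicle-treated controls.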

[3] = NCI Yeast Anticancer Drug Screen. Data for the mgt1 strain (AID 153); conditions: S. cerevisiae mgt1 mutant growth inhibition, hits give high values
Method in brief: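 Yeast mgt1 strain (DNA repair/cell-cycle alteration panel) exposed to compounds; growth inhibition measured relative to vehicle-treated controls.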

[4] = NCI Yeast Anticancer Drug Screen. Data for the rad50 strain (AID 155);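 note: 0% = growth of vehicle-only cultures of the same strain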; conditions: S. cerevisiae rad50 strain growth inhibition, hits give high values
Method in brief: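 Genetically altered yeast (DNA repair pathway); compound treatment; growth inhibition vs vehicle ctrl.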

[5] = NCI Yeast Anticancer Drug Screen. Data for the mec2-1 strain (AID 157); conditions: S. cerevisiae mec2-1 strain, hits give high values
Method in brief: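 mec2-1 yeast strain, carrying an alteration in DNA damage repair or cell cycle control, was exposed to compounds; growth inhibition was measured relative to vehicle-treated controls.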

[6] = NCI Yeast Anticancer Drug Screen. Data for the sgs1 mgt1 strain (AID 161);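 note: 0% = growth of cultures given vehicle only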; conditions: S. cerevisiae sgs1 mgt1 strain, hits give high values
Method in brief: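 Growth of a repair-deficient yeast mutant was monitored after compound treatment and expressed as inhibition relative to vehicle-treated cultures.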

[7] = NCI Yeast Anticancer Drug Screen. Data for the cln2 rad14 strain (AID 165);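 note: 0% = growth equal to vehicle treated cultures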; conditions: S. cerevisiae cln2 rad14 strain, hits give high values
Method in brief: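 Yeast carrying cln2 and rad14 alterations (cell cycle control and DNA damage repair) were exposed to compounds. Growth inhibition was measured against vehicle-treated controls.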

[8] = NCI Yeast Anticancer Drug Screen. Data for the wt2 strain (AID 169);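 note: 0% = growth of vehicle-treated yeast cultures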; conditions: S. cerevisiae wt2 strain growth inhibition, hits give high values
Method in brief: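 Yeast cells were exposed to test compounds, and growth inhibition was measured relative to vehicle-treated controls.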

[9] = NCI Yeast Anticancer Drug Screen. Data for the mlh1 strain (AID 171);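 note: 0% = growth of vehicle-treated control cultures of the same strain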; conditions: S. cerevisiae mlh1 strain growth inhibition, hits give high values
Method in brief: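 Yeast carrying a defined genetic alteration in DNA damage repair or cell cycle control were exposed to test compounds. Growth inhibition was measured relative to vehicle-treated controls.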

[10] = NCI Yeast Anticancer Drug Screen. Data for the sgs1 strain (AID 173);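 note: 0% = growth of vehicle-only control cultures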; conditions: S. cerevisiae sgs1 mutant, hits give high values
Method in brief: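 Yeast mutant strains carrying defined defects in DNA damage repair or cell cycle control were exposed to test compounds. Growth inhibition was scored against vehicle-treated controls.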

[11] = NCI Yeast Anticancer Drug Screen. Data for the mlh1 rad18 strain (AID 175); conditions: S. cerevisiae mlh1 rad18 strain growth inhibition, hits give high values
Method in brief: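 Growth inhibition of the yeast strain was measured after compound exposure and expressed relative to vehicle-treated controls. The strain carries defined defects in DNA damage repair.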

[12] = NCI Yeast Anticancer Drug Screen. Data for the rad18 strain (AID 177); conditions: S. cerevisiae rad18 mutant growth inhibition, hits give high values
Method in brief: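 Yeast carrying a defined DNA damage repair alteration were exposed to compounds. Growth inhibition was expressed relative to vehicle-treated controls.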

[13] = NCI Yeast Anticancer Drug Screen. Data for the wt1 strain (AID 149);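 note: 0% = growth of vehicle-treated wt1 cultures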; conditions: S. cerevisiae wt1 strain (SPY 50644) growth inhibition, hits give high values
Method in brief: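 wt1 yeast, compound-treated; % growth inhibition vs vehicle control.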

[14] = NCI Yeast Anticancer Drug Screen. Data for the rad14 strain (AID 159);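 note: 0% = growth of vehicle-treated control cultures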; conditions: S. cerevisiae rad14 strain growth inhibition, hits give high values
Method in brief: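 Test compounds were applied to a repair-deficient yeast strain. Its growth was then compared with that of cultures given vehicle alone, and inhibition was expressed relative to those controls.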

[15] = NCI Yeast Anticancer Drug Screen. Data for the CLN2oe strain (AID 163);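 note: 0% = growth of vehicle-only control cultures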; conditions: S. cerevisiae CLN2oe strain, hits give high values
Method in brief: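 Yeast cells carrying a defined cell-cycle control alteration were exposed to test compounds. Growth inhibition was scored against vehicle-treated control cultures.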

[16] = NCI Yeast Anticancer Drug Screen. Data for the bub3 strain (AID 167); conditions: S. cerevisiae bub3 mutant strain, hits give high values
Method in brief: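 Yeast carrying a defined mutation is treated with each compound, and growth is compared with that of vehicle-exposed cells to give inhibition.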

[17] = at 5.0 µM (retest, dose inferred, filed as 0.5)
[18] = at 50.0 µM (retest, dose inferred, filed as 5.0)

Measured: growth inhibition

O=C(O)c1cc2ccccc2c2c1C(=O)c1ccccc1-2
inactive: [1]; at 1.2 µM -3% | [1]; at 3.7 µM 21% | [2]; at 1.2 µM -23% | [2]; at 3.7 µM -36% | [2]; at 11.0 µM 10% | [2]; at 33.0 µM 47% | [2]; at 100.0 µM 67% | [3]; at 1.2 µM 11% | [3]; at 3.7 µM 20% | [3]; at 11.0 µM 43% | [4]; at 1.2 µM 4% | [4]; at 3.7 µM 19% | [4]; [17] 8% | [5]; at 1.2 µM -9% | [5]; at 3.7 µM 9% | [5]; [17] 25% | [5]; at 11.0 µM 29% | [6]; [17] 0% | [7]; [17] 45% | [8]; at 1.2 µM -1% | [8]; at 3.7 µM 11% | [8]; at 11.0 µM 49% | [9]; at 1.2 µM 9% | [9]; at 3.7 µM 14% | [9]; at 11.0 µM 59% | [10]; at 1.2 µM 18% | [10]; at 3.7 µM 28% | [10]; at 11.0 µM 69% | [11]; [17] 22% | [12]; at 1.2 µM 5% | [12]; at 3.7 µM 12% | [12]; at 11.0 µM 43%
active: [1]; at 11.0 µM 74% | [1]; at 33.0 µM 96% | [1]; at 100.0 µM 94% | [3]; at 33.0 µM 95% | [3]; at 100.0 µM 95% | [4]; at 11.0 µM 77% | [4]; at 33.0 µM 95% | [4]; [18] 94% | [4]; at 50.0 µM 88.2% | [4]; at 100.0 µM 93% | [5]; at 33.0 µM 95% | [5]; [18] 96% | [5]; at 50.0 µM 91.5% | [5]; at 100.0 µM 92% | [6]; [18] 94% | [6]; at 50.0 µM 92.6% | [7]; [18] 97% | [7]; at 50.0 µM 88.8% | [8]; at 33.0 µM 96% | [8]; at 100.0 µM 95% | [9]; at 33.0 µM 95% | [9]; at 100.0 µM 95% | [10]; at 33.0 µM 95% | [10]; at 100.0 µM 96% | [11]; [18] 97% | [11]; at 50.0 µM 90% | [12]; at 33.0 µM 95% | [12]; at 100.0 µM 94%

Cn1c(-c2ccc(/C=N\N3CCN(/N=C/c4ccc(-c5c[n+]6ccccc6n5C)cc4)CC3)cc2)c[n+]2ccccc12
inactive: [13]; at 1.2 µM -9% | [13]; at 3.7 µM -13% | [13]; at 11.0 µM -4% | [13]; at 33.0 µM 28% | [2]; at 1.2 µM -36% | [2]; at 3.7 µM -26% | [2]; at 11.0 µM -27% | [2]; at 33.0 µM -9% | [2]; at 100.0 µM 6% | [3]; at 1.2 µM -30% | [3]; at 3.7 µM -10% | [3]; at 11.0 µM -27% | [3]; at 33.0 µM 38% | [4]; at 1.2 µM -15% | [4]; at 3.7 µM -16% | [4]; [17] -2% | [4]; at 11.0 µM -4% | [4]; at 33.0 µM 51% | [4]; at 50.0 µM 49% | [5]; at 1.2 µM -8% | [5]; at 3.7 µM -17% | [5]; [17] 15% | [5]; at 11.0 µM 11% | [5]; at 50.0 µM 25.4% | [14]; at 1.2 µM -31% | [14]; at 3.7 µM -36% | [14]; at 11.0 µM -16% | [14]; at 33.0 µM 17% | [6]; [17] 19% | [15]; at 1.2 µM -22% | [15]; at 3.7 µM -41% | [15]; at 11.0 µM -27% | [15]; at 33.0 µM 52% | [7]; [17] -5% | [7]; [18] 69% | [7]; at 50.0 µM 22.4% | [16]; at 1.2 µM -13% | [16]; at 3.7 µM 0% | [16]; [17] 19% | [16]; at 11.0 µM -2% | [16]; at 33.0 µM 54% | [8]; at 1.2 µM -50% | [8]; at 3.7 µM -36% | [8]; at 11.0 µM -37% | [9]; at 1.2 µM -17% | [9]; at 3.7 µM -13% | [9]; at 11.0 µM 3% | [9]; at 33.0 µM 57% | [10]; at 1.2 µM -20% | [10]; at 3.7 µM -33% | [10]; at 11.0 µM -17% | [10]; at 33.0 µM 65% | [11]; [17] 46%
active: [13]; at 100.0 µM 92% | [3]; at 100.0 µM 91% | [4]; [18] 94% | [4]; at 100.0 µM 91% | [5]; at 33.0 µM 78% | [5]; [18] 96% | [5]; at 100.0 µM 93% | [14]; at 100.0 µM 84% | [6]; [18] 95% | [6]; at 50.0 µM 72.4% | [15]; at 100.0 µM 86% | [16]; [18] 95% | [16]; at 50.0 µM 80.5% | [16]; at 100.0 µM 91% | [8]; at 33.0 µM 74% | [8]; at 100.0 µM 92% | [9]; at 100.0 µM 90% | [10]; at 100.0 µM 90% | [11]; [18] 94% | [11]; at 50.0 µM 84.3%
